Data taken from ChEMBL document CHEMBL4513216, “Probing the Open Global Health Chemical Diversity Library for Multistage-Active Starting Points for Next-Generation Antimalarials” (ACS Infect Dis, 2020).
Screen size: about 69,000 compounds; about 8,600 (12%) showed an effect of 50% or more. Many of the other results were omitted from the sample, so strong results are more common in it than they were.

Test system: Plasmodium berghei
Assay: Screen against P. berghei liver stage (PbLuc), transformed with Luciferase, at 10uM
Assay type: functional, HepG2
Conditions: tested at 10 uM

Row | Structure (SMILES) | INHIBITION
1 | COc1ccc(NC(C)C(=O)N2CCCC2)cn1 (stereo unspecified) | 78.2%
2 | CCn1cc(NC(=O)NCC(O)COc2cccc(F)c2)cn1 (stereo unspecified) | 23.2%
3 | Cc1nc2c(c(C)c1CC(=O)Nc1ccnn1C(C)C)c(=O)[nH]n2C | -1.33%
4 | Cn1cccc1C(=O)N1CC[C@H]2[C@@H]1CCC(=O)N2c1ccccc1 | 43.8%
5 | Cc1ccnc(C2(C)CCCN2S(=O)(=O)c2ccccc2)n1 (stereo unspecified) | 45.55%
6 | CC(C)Nc1ncccc1C(=O)NCc1ccnn1C | 43%
7 | CN(C)Cc1cc(=O)n2c(n1)CN(C(=O)Cc1cccs1)CCC2 | 27.6%
8 | Cc1nc(CNCc2c(C(C)C)nn(C)c2N2CCOCC2)cs1 | 49.6%
9 | Cc1cc(C)c(-n2cccn2)c(CN2CCOCC(CN(C)C)C2)c1 (stereo unspecified) | 36.5%
10 | CCCOC(C)C(=O)NCc1cc2n(n1)CCCN(C1CCCCC1)C2 (stereo unspecified) | 14.8%
11 | CCCc1nc(C(=O)NC(COC)c2ccnn2C)cs1 (stereo unspecified) | 16.3%
12 | COCC(C)(C)NC(=O)CC(c1ccccc1)C(F)(F)F (stereo unspecified) | 29.4%
13 | O=C(CO)N1CCCC2(CCC(=O)N(CC3CC3)C2)C1 (stereo unspecified) | 33%
14 | c1coc(-c2nc(CNC3CCCNC3)no2)c1 (stereo unspecified) | -25.6%
15 | O=C(NCc1cccnc1)NC1CCC2(CCC(=O)N2CC2CC2)CC1 (stereo unspecified) | 40.3%
16 | OC1CCN([C@@H]2CCN(c3nc(-c4ccccc4)no3)C[C@H]2O)CC1 | 69.8%
17 | Cc1cc(C(=O)N2CCCC3(COCCN(CCN(C)C)C3)C2)no1 (stereo unspecified) | 56.1%
18 | NC(=O)NCC1CCCCN1C(=O)c1cccc(Cl)c1 (stereo unspecified) | -17.4%
19 | CC(NC(N)=O)C(=O)N(C)CCCc1cc(-c2ccccc2)no1 (stereo unspecified) | 0.375%

Row | Structure (SMILES) | INHIBITION
20 | CCOc1ccc(C(F)(F)F)cc1NC(=O)N1CCC(C(N)=O)CC1 | -3.21%
21 | Cn1cc(NC(=O)Cc2ccccc2Br)cc1C(N)=O | -3.21%
22 | CCOCC1CN(S(=O)(=O)C2CC2)Cc2ncn(CC3CC3)c21 (stereo unspecified) | 7.53%
23 | CN(C)c1ccc(C(=O)NCc2csc(Br)c2)cn1 | 1.75%
24 | Cn1cc(C2CCCN2Cc2csc(-c3ccccc3)n2)cn1 (stereo unspecified) | -38.2%
25 | CC(O)c1cn(Cc2ccc(Cl)cc2)nn1 (stereo unspecified) | 24.7%
26 | CCn1cc(Br)c(C(=O)NCc2ccccc2)n1 | 17%
27 | COCC1N(C(=O)Nc2ccccc2)C2CCC1(O)CC2 (stereo unspecified) | 8.61%
28 | O=C1CC(c2ccc(CO)o2)c2cnn(Cc3ccco3)c2N1 (stereo unspecified) | 67.6%
29 | OCCNc1cc(-c2ccncc2)ncn1 | 47.1%
30 | CN(C)C(CNC(=O)NCCOc1ccccc1)c1ccco1 (stereo unspecified) | -90.7%
31 | CC(C)c1sc(Cl)nc1C(=O)N1CCN(Cc2ccccc2)CC1 | 10.9%
32 | Cc1nc(C)n(CC2CCCN(CCOc3ccc(F)cc3)C2)n1 (stereo unspecified) | 4.52%
33 | Cc1cccc(NC(=O)C2CSc3ncc(C)c(=O)n3C2)n1 (stereo unspecified) | 6.83%
34 | COCC(=O)N(C)Cc1nc(N(C)C)ncc1-c1ccncc1 | -3.53%
35 | CSc1nnc(C2CCN(C(=O)N3CCOCC3)CC2)n1C(C)C | 40.85%
36 | CC(C)N(CCO)C(=O)C1CCC(=O)N(CCc2ccc(Cl)cc2)C1 (stereo unspecified) | 26.6%
37 | CN(C)CCN(Cc1cccc(F)c1)C(=O)c1ccc2nccn2c1 | 2.91%
38 | O=C(COCc1ccccc1Cl)N1CCN(c2ccc(Br)cn2)CC1 | 60.3%

Row | Structure (SMILES) | INHIBITION
39 | Cc1cc(C)c2c(c1)C(CC(=O)O)C(=O)N2 (stereo unspecified) | 54.8%
40 | COCCc1noc(C2CCCN(c3nc(N)nc4c3CCCC4)C2)n1 (stereo unspecified) | 65.2%
41 | N#Cc1ccc(NCC(O)c2ccco2)c(C(F)(F)F)c1 (stereo unspecified) | 25.7%
42 | COC(=O)C(C)(C)NC(=O)C1CC(=O)N(C2CC2)C1 (stereo unspecified) | 84.1%
43 | CC(=O)Nc1nc(C(=O)NCc2ccnc(N3CCCC3)c2)cs1 | 9.14%
44 | CC(C)N1CCC2(CC1)CC(CC(N)=O)c1ccc(F)cc12 (stereo unspecified) | 58.7%
45 | C[C@H](NC(=O)C1CCCC1)c1nc2cc(-c3ccc(F)cc3)ncn2n1 | 58.1%
46 | Nc1nonc1C(=O)N1Cc2ccccc2OC2(CCOCC2)C1 | 8.72%
47 | Cn1c(CN2CCC(OCc3cccnc3)CC2)cc2ccccc21 | 56.2%
48 | O=C1CC[C@H]2[C@H](CCN2C(=O)C2CCOC2)N1Cc1ccncc1 (stereo partly specified) | 54.7%
49 | COc1ccc(-c2cc(C3CCCCCN3S(=O)(=O)N(C)C)on2)cc1 (stereo unspecified) | 55.2%
50 | CCc1cc2c(N3CCCC(c4ccn[nH]4)C3)ncnc2s1 (stereo unspecified) | -1.76%
51 | O=C(Cc1csc(-c2ccco2)n1)N1CCN(c2nccs2)CC1 | -21.7%
52 | CC(=O)NCc1ccc(C(=O)N2CCCC2c2c(C)nn(C)c2C)o1 (stereo unspecified) | -55.4%
53 | OCCn1nccc1C1CCN(CCOc2cccc(F)c2)CC1 | 31.9%
54 | Cn1nc(-c2ccc(F)cc2)cc1C(=O)NCCn1ccnc1 | -0.232%
55 | O=C(Cc1ccccn1)N1CCN(C(=O)CC2CCCC2)CC1 | 3.73%
56 | COCCN(C)Cc1ccc(OC)c(OC(F)F)c1 | 26.8%
